# Laboratory results reported in the supplement of paper PMC12645437, “Orthogonal IMiD-Degron Pairs Induce Selective Protein Degradation in Cells” (ACS Chemical Biology, 2025).
# In all, about 8,300 sequences were measured (“log2 fold change of degron read counts, EGFP-low vs EGFP+ sorted cells (limma voom), compound-induced degradation”: median about -1.1, highest 2% from about 3.2 on). Shown is part of a subset that was picked to be rich in the highest values.
# Target: T1, CRBN, Q96SW2
# T1 chain: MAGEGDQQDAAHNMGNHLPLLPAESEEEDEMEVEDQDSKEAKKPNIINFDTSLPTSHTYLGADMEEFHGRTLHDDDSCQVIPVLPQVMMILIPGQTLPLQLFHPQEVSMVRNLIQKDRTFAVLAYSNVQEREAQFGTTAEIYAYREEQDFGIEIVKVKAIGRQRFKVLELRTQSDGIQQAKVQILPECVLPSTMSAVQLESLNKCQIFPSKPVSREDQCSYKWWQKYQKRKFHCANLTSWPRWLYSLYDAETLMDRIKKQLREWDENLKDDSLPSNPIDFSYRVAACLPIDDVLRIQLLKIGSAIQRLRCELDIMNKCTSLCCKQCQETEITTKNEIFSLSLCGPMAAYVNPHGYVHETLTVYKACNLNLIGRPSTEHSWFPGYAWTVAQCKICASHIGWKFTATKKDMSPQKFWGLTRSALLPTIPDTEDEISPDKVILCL
# Experiment: log2 fold change of degron read counts, EGFP-low vs EGFP+ sorted cells (limma voom), compound-induced degradation; higher = more compound-induced degradation of the degron-EGFP fusion; degrons are variants of IKZF1/3 zinc finger 2; compound dose not given here
# Settings: Jurkat, 18 h
# [1] = compound: compound 19 (5-tert-butyl-thalidomide)
# [2] = compound: compound 22 (5-morpholino-thalidomide)
# [3] = compound: compound 33 (diphenyl IMiD analogue)
# 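Also: pooled lentiviral library of zinc finger degron-EGFP fusions in mCherry-positive Jurkat cells, FACS-sorted after compound exposure, with degron abundance counted by next-generation sequencing.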
Sequence,log2 fold change of degron read counts [1],log2 fold change of degron read counts [2],log2 fold change of degron read counts [3],log2 fold change of degron read counts (compound: thalidomide)
"FGCPICGRKFTQKGNLLRHIKL [46F_47G_49P_50I_52G_53R_54K_55F_67L_, Q9UKT9]",3.06,0.59,-1.32,-0.606
"FRCNQCGRVFTQKGNLLRHIKL [46F_47R_49N_50Q_52G_53R_54V_55F_67L_, Q9UKT9]",-2.28,-2.49,-2.54,-1.61
"FQCPICGRLFTQKGNLLRHIKL [46F_47Q_49P_50I_52G_53R_54L_55F_67L_, Q9UKT9]",-1.51,-0.0572,0.785,2.29
"FVCEICGAFFTQKGNLLRHIKL [46F_47V_49E_50I_52G_53A_54F_55F_67L_, Q9UKT9]",-0.344,-0.0422,1.09,1.08
"FICDVCGALFTQKGNLLRHIKL [46F_47I_49D_50V_52G_53A_54L_55F_67L_, Q9UKT9]",-1.82,-0.923,0.0161,-0.806
"FCCPQCGATFTQKGNLLRHIKL [46F_47C_49P_50Q_52G_53A_54T_55F_67L_, Q9UKT9]",-1.19,-0.971,1.49,-0.551
"FLCPICGREFTQKGNLLRHIKL [46F_47L_49P_50I_52G_53R_54E_55F_67L_, Q9UKT9]",-2.12,-2.2,-0.686,0.04
"FNCNICGAIFTQKGNLLRHIKL [46F_47N_49N_50I_52G_53A_54I_55F_67L_, Q9UKT9]",-1.14,-1.24,-0.567,-1.09
